# According to PMC4336329 (PLoS ONE, 2015):
# The campaign covered roughly 310,000 compounds. About 14,000 (4.5%) showed an effect of 50% or more. The effect is printed as a negative number. This excerpt belongs to a sample that is enriched for strong results.
# Target: human ether-à-go-go-related gene (hERG) potassium channel (human, UniProt Q12809)
# Experiment: primary screen, population patch clamp on CHO cells stably expressing hERG; higher = less effect of the substance
# 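Note: peak tail current of the secondary pulse compared with the same well before compound.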
# human ether-à-go-go-related gene (hERG) potassium channel, sequence (Q12809 whole entry, looked up): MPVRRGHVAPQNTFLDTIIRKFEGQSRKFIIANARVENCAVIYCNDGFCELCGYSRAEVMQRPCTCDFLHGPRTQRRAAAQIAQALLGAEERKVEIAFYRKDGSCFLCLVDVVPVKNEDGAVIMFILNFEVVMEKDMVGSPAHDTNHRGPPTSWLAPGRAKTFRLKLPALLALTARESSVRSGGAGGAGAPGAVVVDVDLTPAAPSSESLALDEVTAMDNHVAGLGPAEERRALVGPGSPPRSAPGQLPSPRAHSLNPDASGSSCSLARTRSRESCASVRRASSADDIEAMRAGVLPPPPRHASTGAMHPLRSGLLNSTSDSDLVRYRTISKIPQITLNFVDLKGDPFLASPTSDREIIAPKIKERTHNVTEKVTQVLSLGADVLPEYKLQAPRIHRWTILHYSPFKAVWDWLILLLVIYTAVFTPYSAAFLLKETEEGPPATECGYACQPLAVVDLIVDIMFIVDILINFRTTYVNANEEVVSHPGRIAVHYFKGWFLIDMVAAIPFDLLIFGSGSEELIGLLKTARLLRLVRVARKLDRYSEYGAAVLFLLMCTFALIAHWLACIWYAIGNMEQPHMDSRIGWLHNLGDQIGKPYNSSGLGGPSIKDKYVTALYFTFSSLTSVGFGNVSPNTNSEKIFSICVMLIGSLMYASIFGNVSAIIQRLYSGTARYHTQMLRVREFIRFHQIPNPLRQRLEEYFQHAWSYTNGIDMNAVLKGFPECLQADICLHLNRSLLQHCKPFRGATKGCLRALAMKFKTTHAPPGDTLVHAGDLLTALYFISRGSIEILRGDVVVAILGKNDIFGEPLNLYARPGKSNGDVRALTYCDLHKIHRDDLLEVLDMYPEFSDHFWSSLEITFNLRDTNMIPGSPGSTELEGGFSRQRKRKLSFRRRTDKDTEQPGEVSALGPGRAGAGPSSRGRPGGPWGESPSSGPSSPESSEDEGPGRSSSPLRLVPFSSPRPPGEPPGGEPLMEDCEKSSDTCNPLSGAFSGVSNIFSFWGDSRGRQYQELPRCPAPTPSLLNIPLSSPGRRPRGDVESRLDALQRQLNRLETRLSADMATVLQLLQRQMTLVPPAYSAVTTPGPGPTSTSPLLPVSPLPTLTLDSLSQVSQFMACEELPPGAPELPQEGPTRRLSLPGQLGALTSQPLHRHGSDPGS
row,Compound,"hERG current change (%, negative = inhibition) at 10uM [%]"
1,COc1ccc(CNCc2ccncc2)c(OC)c1.Cl,-0.685
2,CCOC(=O)c1ccc2ncc(C(=O)OCC)c(NCCN(C)C)c2c1,-69.5
3,O=C(OCC(=O)N1CCN(C(=O)c2ccco2)CC1)c1ccc(Cl)c(Cl)c1,-62.9
4,O=C(COC(=O)/C=C/c1ccc(Cl)cc1)NCCN1C(=O)CSC1=O,-21.2
5,COc1ccc(C(CNC(=O)c2cccc(N(C)C)c2)N2CCCC2)cc1 (stereo not shown),-28.3
6,Cc1ccc(S(=O)(=O)c2ncccc2[N+](=O)[O-])cc1,-64
7,COc1ccc(CN(C)C(C)C(=O)Nc2cccc3ccccc23)cc1 (stereo not shown),-14.1
8,CCCCCNc1nc(N2CCCC2)c2c(c1C#N)CCN(C)C2,-72.8
9,O=C(COc1ccccc1)NCC(=O)N1CCCCCC1,7.21
10,Cc1ccc(OCCN2CCNCC2)c([N+](=O)[O-])c1.O=C(O)C(=O)O,-5.84
11,CN(c1ccc(C(=O)N2CCN(Cc3ccccc3)CC2)cc1)S(=O)(=O)c1ccc(Cl)cc1,-24.9
12,CN1CCN(CCCNC(=O)Nc2ccc([N+](=O)[O-])cc2)CC1,-7.46
13,Clc1cccc(CNCCc2c[nH]c3ccccc23)c1.O=C(O)C(=O)O,-14
14,CC(=O)Nc1ccc(S(=O)(=O)N[C@@H](C)C(=O)Nc2ccc(N3CCOCC3)cc2)cc1,15.1
15,CC(C(=O)NCCc1ccccc1)N1c2cccc3cccc(c23)S1(=O)=O (stereo not shown),-21.2
16,CCCCNc1nc2c(c(=O)[nH]c(=O)n2C)n1CCOc1ccccc1,3.6
17,COCCOC(=O)c1c(NC(=O)COC(=O)c2ccc(C)o2)sc(C(N)=O)c1C,-10.9
18,COc1ccc2[nH]cc(C(=O)CN3CCC(C)CC3)c2c1,-5.75
19,CNS(=O)(=O)c1cccc(C(=O)NCC(c2cccs2)N(C)C)c1 (stereo not shown),-5.25
20,O=[N+]([O-])/C=C1/NCCN1Cc1ccc(Cl)nc1,-1.96
21,COC(=O)CSc1ncnc2c1sc1nc3c(cc12)COC(C)(C)C3,23.5
22,CCN1CCN(C(=O)CCc2nnc(CCCCc3ccccc3)o2)[C@@H](C)C1=O,16.5

row,Compound,"hERG current change (%, negative = inhibition) at 10uM [%]"
1,COc1cc(C(CCN2CCCC(C)C2)c2c(OC)cc(OC)c3c(-c4ccccc4)cc(=O)oc23)cc(OC)c1OC (stereo not shown),-38.7
2,Cc1ccc(C)c(S(=O)(=O)N2CCCOC2CNC(=O)C(=O)NCc2ccccn2)c1 (stereo not shown),5.01
3,CS(=O)(=O)c1ccc(C(=O)Nc2cccc(-c3nc4ccccc4[nH]3)c2)cc1,16
4,N#Cc1ccc(OCC(=O)Nc2cc(S(=O)(=O)N3CCCCC3)ccc2N2CCCCC2)cc1,-13.3
5,CCOc1ccc(NC(=O)CSc2nc3ccccc3c(=O)n2Cc2cccs2)cc1,13.6
6,O=C(COc1ccc(Cl)cc1)N1CCN(C2CCCC2)CC1.O=C(O)C(=O)O,-83.2
7,Nc1c(N(C(=O)Nc2ccc(Cl)c(Cl)c2)C2CCCC2)c(=O)[nH]c(=O)n1Cc1ccccc1,24.7
8,CN1C(=O)C(=Cc2ccc(N3CCCCCC3)o2)C(=O)N(C)C1=S,6.46
9,CCOC(=O)N1CCC(N2C(=O)c3ccccc3C2Nc2ccc(S(=O)(=O)N3CCCCC3)cc2)CC1 (stereo not shown),-58
10,Cc1ccc(C(=O)N/C(=C\c2cccc([N+](=O)[O-])c2)C(=O)NC(Cc2ccccc2)C(=O)O)cc1 (stereo not shown),15.3
11,CC(Oc1ccc(-c2ccccc2)c(F)c1)c1ccn(S(=O)(=O)c2ccc(F)cc2)n1 (stereo not shown),16
12,O=C(CSc1nnc(-c2cccs2)n1Cc1ccccc1)NCc1ccc2c(c1)OCO2,-75.8
13,CCC[C@H](CN[C@@H](CNC)[C@H](C)O)NCCc1ccc(OC)cc1,2.16
14,Cc1ccc(C(=O)N/C(=C\c2ccco2)C(=O)NCCCn2ccnc2)cc1C,-39.8
15,Cc1ccnc(N2CCC(C(=O)NNC(=O)COc3cccc4ccccc34)CC2)n1,11.2
16,COc1ccc(C=Nc2cccc3ncccc23)cc1,4.44
17,O=C1CN(C(=O)COc2ccc([N+](=O)[O-])cc2Cl)c2ccccc2N1,-61.2
18,CCN(CC)CCCN(Cc1cc2cc3c(cc2[nH]c1=O)OCCO3)C(=O)Nc1ccccc1,-41.7
19,CCOC(=O)Nc1ccc2c(c1)N(C(=O)CCN1CCN(C)CC1)c1ccccc1S2.Cl,-15.2
20,O=C(c1ccc2c(c1)OCO2)C1CCCN(Cc2ccc(F)c(F)c2)C1 (stereo not shown),-65.4
21,Nc1ccccc1SCC(=O)Nc1ccc2c(c1)OCCO2,3.12
22,NC(=O)NC(CC(=O)NCCc1ccc(S(N)(=O)=O)cc1)c1ccccc1Cl (stereo not shown),6.81

row,Compound,"hERG current change (%, negative = inhibition) at 10uM [%]"
1,Cc1cccc(-c2n[nH]c(=S)n2/N=C/c2ccco2)c1,2.87
2,COc1cc2c(cc1OC)C(COc1ccc([N+](=O)[O-])cc1)NCC2 (stereo not shown),-76.6
3,CN(C)CCCN(C(=O)c1ccc(S(=O)(=O)N2CCCCCC2)cc1)c1nc2c(F)cc(F)cc2s1.Cl,-69.6
4,CCOC(=O)c1ccccc1NC(=O)COC(=O)C1CC(=O)N(CCc2ccccc2)C1 (stereo not shown),-75.6
5,Cc1cc(S(=O)(=O)Nc2ccc(C(=O)NCC3(N(C)C)CCCCC3)cc2)ccc1F,-49.2
6,Cl.FC(F)(F)c1cccc(N2CCNCC2)c1,-13.3
7,CCn1cc(C(=O)NC2CCCCCC2)c(=O)c2ccc(C)nc21,-4.88
8,O=C(Cc1ccccc1)NCc1nc2ccccc2[nH]1,-6.31
9,Cc1oc(-c2cccc(Cl)c2)nc1CN1CCCC(C(=O)NC(C)c2ccc3c(c2)OCCO3)C1 (stereo not shown),-57.5
10,O=C(Nc1cccc(C(F)(F)F)c1)C(SCCO)c1ccccc1 (stereo not shown),-4.8
11,COc1ccc(OC)c(S(=O)(=O)N2Cc3ccccc3CC2C(=O)Nc2nccs2)c1 (stereo not shown),22.2
12,O=C1CSC(c2cn(-c3ccccc3)nc2-c2cc3ccccc3o2)N1Cc1ccccc1 (stereo not shown),-6.82
13,COc1cc(CNC(C)C)ccc1OCC(=O)Nc1cccc2ccccc12,-27.2
14,CCCN1CCN(C(=O)c2oc3ccccc3c2NC(=O)C2CC2)CC1,-42.6
15,COc1ccc(F)cc1C(=O)C1CCCN(C(=O)C2=C(C)OCCO2)C1 (stereo not shown),1.15
16,O=C(CCNS(=O)(=O)c1ccc2c(c1)CCC(=O)N2)NCc1ccc2c(c1)OCO2,0.608
17,COc1ccc(CN2CCN(Cc3ccccc3F)CC2)c(OC)c1.O=C(O)C(=O)O,-68.5
18,COc1ccc(N2C(=O)CCC(C(=O)N3CCN(c4ccccn4)CC3)C2c2ccc(F)cc2)cc1 (stereo not shown),-48.2
19,CC1Cc2ccccc2N1C(=O)CSc1nnc2n1C(C)(C)Cc1ccccc1-2 (stereo not shown),-3.06
20,Cn1c(CNC(=O)c2ccc(Cl)cc2)nnc1SCC(=O)N1CCOCC1,15.4
21,COc1ccc(-c2nc(C(=O)NCC3CCCO3)cc3c2[nH]c2ccccc23)cc1 (stereo not shown),-2.81
22,CN1CCN(CCCNC(=O)Cn2nc(-c3ccccc3)ccc2=O)CC1,14.1

row,Compound,"hERG current change (%, negative = inhibition) at 10uM [%]"
1,CC(C)c1ccc(OCC(=O)N2CCN(C(=O)c3ccco3)CC2)cc1,-49.1
2,COc1ccc(N(CC(=O)N2c3ccccc3CC2C)S(=O)(=O)c2c(C)nn(C)c2C)cc1 (stereo not shown),-25.9
3,Cc1ccc(CN2CC(C(=O)OCc3ccccc3Cl)CC2=O)cc1 (stereo not shown),0.354
4,O=C(CCN1C(=O)c2ccccc2C1=O)C1=NN[C@@H]2C(=O)N(c3ccc(F)cc3)C(=O)[C@H]12,-5.4
5,CC(C)(CO)NC(=O)C(Cc1ccccc1)N1C(=O)c2ccccc2C1=O (stereo not shown),17
6,CCN(CC)C(=O)CSc1nc2ccccc2c(=O)n1CC1CCCCC1,-61
7,C=CCc1cc(OC)ccc1OCCOCCN1CCc2ccccc2C1.O=C(O)C(=O)O,-71
8,CC(Sc1nc(-c2ccccc2)cc(C(F)(F)F)n1)C(=O)N1CCCCC1 (stereo not shown),-17.9
9,O=C(CN(C1CCCCC1)S(=O)(=O)c1ccc(Cl)cc1)NCc1cccnc1,-74.4
10,COc1cccc(N2CCN(c3ccc(N4C(=O)CCC4=O)cc3[N+](=O)[O-])CC2)c1,13.7
11,CC(C)NC(=O)COc1coc(CN2CCN(Cc3ccccc3)CC2)cc1=O,11.9
12,c1ccc(CN2CCN(Cc3ccc4c(c3)OCCO4)CC2)cc1,-10.6
13,Cc1ccc(/C=C/C(=O)NCCCN2CCN(CCCNC(=O)/C=C/c3ccc(C)cc3)CC2)cc1,-0.473
14,Cc1ccccc1OCCCC(=O)Nc1ccc(Br)cc1,5.24
15,Cc1nnc(SCC(=O)c2ccc(Cl)cc2)s1,-9.82
16,CC(c1ccccc1)C1CC(=O)N(Cc2ccco2)C1=O (stereo not shown),25.9
17,Cc1cccc(NC(=O)CSc2nc3ccccc3o2)c1,3.5
18,COc1ccc(S(=O)(=O)N2CCN(Cc3cc(OC)c(OC)cc3OC)CC2)cc1.O=C(O)C(=O)O,-11.5
19,Cc1c(CN(C)C)c2c(n1Cc1ccccc1)C(=O)c1ccc(Br)cc1-2.Cl,-74.5
